Screening results from PubChem.
MCF10A rerep = DNA re-replication induction in MCF 10a cells. Potency, µM (top dose mostly 46.1 µM), for inactives: at the top dose activity, positive = re-replication, hits mostly activators. 350,000 tested, 2.9% active. MCF 10A DNA re-replication, Hoechst nuclear intensity, 48 h; further: % of control where 0% means no effect; nearly all actives have a fitted effect of over 50% in size
12-LOX inh = inhibitors of human 12S-lipoxygenase ALOX12; Potency, µM (titrated, usually from 108 µM), for the others: top-dose activity change, negative = inhibition, hits mostly inhibitors; AID 1671190; P18054; 580,000 tested, 1.1% active; purified 12hLO, xylenol orange hydroperoxide absorbance; further: on the % scale 0 is the no-effect control and ±100 the full control effect
Target sequence (P18054 whole entry, looked up): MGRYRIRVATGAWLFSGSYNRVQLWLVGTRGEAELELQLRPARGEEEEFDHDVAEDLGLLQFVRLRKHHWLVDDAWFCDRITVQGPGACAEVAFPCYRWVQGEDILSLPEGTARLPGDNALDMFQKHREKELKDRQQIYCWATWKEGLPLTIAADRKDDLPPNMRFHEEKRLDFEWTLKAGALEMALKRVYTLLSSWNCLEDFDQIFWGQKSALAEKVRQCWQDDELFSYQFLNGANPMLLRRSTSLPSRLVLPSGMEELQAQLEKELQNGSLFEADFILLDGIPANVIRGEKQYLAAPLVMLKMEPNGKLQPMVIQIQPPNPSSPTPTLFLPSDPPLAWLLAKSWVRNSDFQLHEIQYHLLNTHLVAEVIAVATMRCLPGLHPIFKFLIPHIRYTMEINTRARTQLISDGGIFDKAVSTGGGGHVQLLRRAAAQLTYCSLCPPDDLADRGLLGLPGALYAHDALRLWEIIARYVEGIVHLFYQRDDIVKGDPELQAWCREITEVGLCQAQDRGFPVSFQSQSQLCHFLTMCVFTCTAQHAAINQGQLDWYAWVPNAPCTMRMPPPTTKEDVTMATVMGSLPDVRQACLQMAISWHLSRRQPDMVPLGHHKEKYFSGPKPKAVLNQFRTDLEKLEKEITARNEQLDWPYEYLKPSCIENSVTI
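Purified human 12hLO at 150 nM in 25 mM Hepes, 0.01% Triton X-100, pH 7.0, preincubated 15 min at room temperature with compound. Reaction started with 40 uM arachidonic acid, 30 min at room temperature. Hydroperoxide measured by Fe-xylenol orange, 573/405 nm absorbance ratio.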
PINK1 expr mod = PINK1 expression modulation; PINK1 immunofluorescence, high-content cytometry, 24 h; Potency, µM (top dose mostly 76.6 µM), for the others: at the highest dose activation (PINK1 increase), most hits filed as activators; 410,000 tested, 0.2% active; AID 624263; active means well fitted activation curve with a large enough effect; inconclusive means small, poorly fitted or top-dose-only effect; cell line not stated here; further: % of control where 0% means no effect; nearly all actives have a fitted effect of over 65% in size
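Stable cell line, 250 cells/well, 12 h attachment; compounds pinned at 5 concentrations, 24 h; CCCP control. Fixed with nuclear dye, primary antibodies 12 h at 10 degrees C, secondary plus cell stain; laser-scanning cytometer read.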
KB-3-1 cytotox = kills parental KB-3-1 adenocarcinoma cells; KB-3-1 viability, CellTiter-Glo ATP luminescence, 72 h; Potency, µM (highest dose often 46.1 µM), usual class: cytotoxic; 400,000 tested, 1.4% active; further: on the % scale 0 is the no-effect control and ±100 the full control effect; nearly all actives have a fitted effect of over 60% in size
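KB-3-1 parental drug-naive adenocarcinoma cells in DMEM/10% FBS, incubated 72 h at 37 C with pin-transferred compounds across a concentration series. Viability by CellTiter-Glo luminescence; concentration-response curves fitted after normalization.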
KB-V1 MDR tox = KB-V1 MDR subline cytotoxicity | AID 1347076 | 400,000 tested, 3.4% active | KB-V1 MDR cells viability, CellTiter-Glo, 72 h | Potency, µM (titrated, usually from 46.1 µM), most hits filed as cytotoxic; further: on the % scale 0 is the no-effect control and ±100 the full control effect; nearly all actives have a fitted effect of over 60% in size
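Cytotoxicity via CellTiter-Glo luminescence after 72 h compound exposure at 37 degrees C. Cells: drug-selected KB-V1 line, DMEM phenol-red free plus 10% FBS. Compounds tested at multiple concentrations; normalized data fitted to concentration-effect curves.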
SW480 rereplic = induces DNA re-replication in SW480 colon adenocarcinoma cells | SW480 DNA re-replication, Hoechst DNA content imaging, 48 h | Potency, µM (highest dose often 46.1 µM), for the others: top-dose re-replication activation, most hits filed as activators | 340,000 tested, 1.8% active | AID 624297; further: % of control where 0% means no effect; nearly all actives have a fitted effect of over 55% in size
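Per well, 250 cells were exposed to pinned compound for 48 hr. Nuclear DNA was visualised with Hoechst (40 min, 37 C) and total object intensity recorded by fluorescence scanning.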
Starred values were filed as active, the others as inactive; i = inactive; ? = inconclusive; . = no result shown; ! = not confirmed by another sample; [ ] = another dose, or the depositor's remark. A selection: hits, their analogues and other compounds. The true share with any hit is near 5.8%. Unless noted, the call rests on the fitted dose curve; in most records, active means well fitted curve in the direction sought with a large enough effect; inconclusive means small, poorly fitted or top-dose-only effect, or another doubt; inactive means no such curve, though single readings can be large; an effect the other way counts as inactive or inconclusive. Potency means the concentration at half of the fitted maximal effect.

SMILES	MCF10A rerep	12-LOX inh	PINK1 expr mod	KB-3-1 cytotox	KB-V1 MDR tox	SW480 rereplic
Cc1cc2cc(NS(=O)(=O)c3ccccc3F)ccc2[nH]1	.	-4%	.	.	.	.
CCCCN(CCCC)S(=O)(=O)c1ccc(C(=O)Nc2nnc(CSC)o2)cc1	10µM*	0%[57.4 µM]	2%	?	?	?
O=C(O)CN1C(=O)/C(=C\c2cccc(OCc3ccccc3F)c2)SC1=S	?	40µM*	0%	i	i	29%
Cc1ccc(-c2noc(-c3ccc(Br)cc3)n2)s1	.	13%	.	.	.	.
Cc1ccc(C)c(N2CCN(C(=O)C3CCN(c4nc(C)cc(C)n4)CC3)CC2)c1	3%	-12%	5%[38.3 µM]	?	3.7µM*	1%
NC(=S)N/N=C/c1cccc([N+](=O)[O-])c1	.	-11%	.	.	.	.
O=C(Cn1ncc2c1-c1ccccc1OC2)N1CCN(Cc2ccccc2)CC1	-2%	5%	1%	i	i	-3%
O=C(CN1CCCC1)N1c2ccccc2Sc2ccccc21	11%	0%	2%	i	i	-5%
COC(=O)C1(c2ccccc2)NC(c2cccs2)C2C(=O)N(C)C(=O)C21 (stereo unspecified)	-2%	53%	1%	i	i	0%
O=C(c1ccc2ncsc2c1)N1CCN(c2cccc(C(F)(F)F)c2)CC1	13µM*	-24%	1%	?	?	?
CCCCCC(=O)NNC(=O)c1c(O)c2ccccc2n(CC)c1=O	?	-2%	1%	?	23µM*	?
CCC(C(=O)NCc1ccc(C)cc1)c1ccccc1 (stereo unspecified)	-1%	25µM*	3%	i	i	5%
c1csc(CNc2nc(-c3ccc4c(c3)OCO4)nc3ccccc23)c1	.	11µM*	0%	.	.	.
O=C(NNC(=S)NC(=O)c1ccccc1[N+](=O)[O-])c1ccccc1O	-1%	-7%	28µM*	?	i	-16%
Cc1ccccc1-n1nnnc1SC(C)C(=O)NC1CCCc2ccccc21 (stereo unspecified)	-3%	-11%	-2%	i	3.7µM*	?
C#CCOCCOCCOCCNc1nc(N2CCN(C(=O)CCCCCCCCCCNC(=O)Cn3cc(C[C@@H](C)O)nn3)CC2)nc(N2CCN(C(=O)CCCCCCCCCCNC(=O)[C@@H](CCC(=O)O)n3cc(CCCCCN)nn3)CC2)n1	-2%	?	1%	i	i	-6%
Cc1c(N=Cc2ccc(Br)s2)cccc1[N+](=O)[O-]	5%	0%	7%[38.3 µM]	i	i	-7%
COc1cc2c(cc1OC)C(c1ccc(-c3ccccc3Cl)o1)=NCC2	?	40µM*	1%[38.3 µM]	i	i	?
Cc1cnc(NC(=O)CCc2ccccc2)s1	10µM*	3%	11%	?	i	13µM*
O=C(CSc1nnc(-c2ccccc2)n1-n1cccc1)Nc1ccc2c(c1)OCO2	.	-1%	.	.	.	.
COc1ccc(N(C)S(=O)(=O)c2cccc(C(=O)N3CCN(c4cccc(C)c4C)CC3)c2)cc1	12%	49%	4%	16µM*	i	28%
O=C(c1ccc(S(=O)(=O)c2ccc(F)cc2)c([N+](=O)[O-])c1)N1CCCCCC1	?	-8%	-1%	i	8.2µM*	?
CC(C)c1ccc(CC(=O)N2CCC2(C)C(=O)Nc2ccccc2)cc1 (stereo unspecified)	.	6%	1%	i	i	.
COc1cccc(C(=O)NCc2coc(-c3cccs3)n2)c1OC	.	16%	.	.	.	.
COc1cc(N(C)C)ccc1/C=C/c1ccnc2ccccc12	.	.	4%	i	?	.
SMILES	MCF10A rerep	12-LOX inh	PINK1 expr mod	KB-3-1 cytotox	KB-V1 MDR tox	SW480 rereplic
N/C(=N\OC(=O)c1ccccc1)C(C(=O)NOC(=O)c1ccccc1)C1CCCCC1 (stereo unspecified)	?	-4%	-4%	23µM*	?	?
COc1ccc(-c2nc3cccc(C)n3c2NCC2CCCO2)cc1O (stereo unspecified)	9%	-13%	-2%	i	12µM*	-10%
CCOCCCNC(=O)CSCc1nc(-c2ccc(OC)c(OC)c2)oc1C	.	14%	.	.	.	.
CC(C)N1C(=O)C2(CCN(C(=O)c3ccc(Cl)cc3)C2)c2ccccc21 (stereo unspecified)	.	-1%[6.33 µM]	.	.	.	.
O=C(C1=C(O)C(=O)N(c2ncccn2)C1c1ccc(Cl)c(Cl)c1)c1ccco1 (stereo unspecified)	-11%	2µM*	-2%[38.3 µM]	i	i	-2%
Cc1ccc2cc(C3C(C#N)=C(N)Oc4c3ccc3cccnc43)c(=O)[nH]c2c1 (stereo unspecified)	?	25µM*	1%[38.3 µM]	i	i	?
COCCN(CCOC)S(=O)(=O)c1ccc(C(=O)Nc2sc3c(c2C(N)=O)CCCCC3)cc1	18%	-24%	5%	i	2.9µM*	4%
COc1ccc(C(C)NC(=O)c2[nH]c3c(c2C)C(=O)CCC3)cc1F (stereo unspecified)	.	-20%	.	.	.	.
CCOC(=O)C(C)Sc1nc2c(c(-c3cccs3)c1C#N)CCC2 (stereo unspecified)	16µM*	-16%	5%	i	i	24%
Cc1ccc(C(=O)c2cc([N+](=O)[O-])ccc2N2CCCCC2)cc1	?	-22%	2%	i	?	0.58µM*
COCCn1c(=O)[nH]c(=O)c2c3c(cnc21)C(=O)CC(c1ccc(F)cc1)C3 (stereo unspecified)	.	2%	.	.	.	.
CC(=O)C1=C(C)NC(SCC(=O)Nc2nc3ccccc3s2)=C(C#N)C1c1ccc(Cl)cc1 (stereo unspecified)	22%	?	?	?	?	16µM*
COc1ccc2cc1Nc1ccc(cc1)C[C@H](NCc1ccc(O)cc1)C(=O)N(C)[C@H](C(=O)NCCOc1ccccc1)C2	.	1%	.	.	.	.
COc1ccc(-n2sc3c(c2=S)-c2cc(OC)ccc2NC3(C)C)cc1	18%	0%	2%	i	i	19%
COCCCNC(=S)N1CCN(c2ccc([N+](=O)[O-])cc2)CC1	3%	-17%	1%	?	16µM*	-4%
O=C(Cc1csc2ccccc12)NCC1CC1	.	?	-1%	i	i	.
COc1cc(NC(=O)c2cc(-c3ccccc3Cl)on2)cc(OC)c1OC	21µM*	-8%	9%	6.5µM*	?	?
Cc1ccc(S(=O)(=O)NC(C(=O)Oc2ccc3c(C(F)(F)F)cc(=O)oc3c2)c2ccccc2)cc1 (stereo unspecified)	-1%	50µM*	1%	i	i	-1%
CC/C(=N\NC(=O)c1ccoc1C)c1ccc(C)o1	-2%	-10%	0%	i	i	-3%
Cc1c2cnn(CC(=O)N3CCOCC3)c(=O)c2c(C)n1Cc1ccc(F)cc1	.	40%	.	.	.	.
COc1ccc(Cn2ccc3nc(C)c(C(=O)NCc4ccc(F)cc4)cc3c2=O)cc1	.	-14%	6%	?	i	.
O=S(=O)(Nc1ccc(-c2cn3ccsc3n2)cc1)c1ccccc1	.	35µM*	.	.	.	.
